Our source for the z-score values is PubChem BioAssay AID1508600 (Functional Genomics Laboratory (NCATS/FGL), 2020).

About 3,700 (7%) of roughly 53,000 sequences were called active.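 How the source made its calls: active means gene knockdowns whose robust z-score for IL-1 alpha signal is at least 2 or at most -2, so actives lie on both sides; inactive means the rest.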 This excerpt belongs to a sample that is enriched for actives.

This experiment in a line: Components of the Cytosolic LPS Sensing Pathway: Gene Identification via Genome-wide siRNA Screen.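 Further: robust z of the log signal after scaling to non-targeting control siRNA wells of the plate.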 To be noted: RAW264.7 macrophages, IL-1a HTRF, actives lie on both sides, screened at 100 nM (by protocol), cells primed 5 h with Pam3CSK4 first. A digest of the protocol: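 Mouse macrophage line RAW264.7 is transfected with siRNA (100 nM final), grown 48h, primed with TLR ligand Pam3CSK4 5 h and given intracellular LipidA 24 h. IL-1a in supernatant is read by HTRF and viability by luminescence.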
For the sequence GCUAAAGCUAAGAUUGAAGTT against Poli, the z-score was -0.0266 (inactive).
The result for GGUGAAGCAAAACGGAGGATT against H2-M10.1 reads 0.512 (inactive).
To GGAACUUGGGCAUUCCAGATT against Adck2 belongs -0.676 (inactive); to GGGCUAUCUAUCAUAGUUUTT against Scp2, 1.17 (inactive); to GGAUCUUCCAAGUUGUCUGTT against Srm, 2.42 (active).
Take GGCAGCAUUACACUGAAUCTT against Slc36a4: the z-score is 0.436 (inactive).
The result for GGAAGAACUGAUUGAAGAGTT against Sptlc1 reads -0.789 (inactive); that for GGACACAGGACUCUACACCTT against Psg16, 0.293 (inactive).
With CCUUGCAUUACUUCUAAAUTT against Aff2, the z-score is 0.29 (inactive).
To GCAGAUGUAAAUAGCAAAATT against Apc belongs 0.955 (inactive); to AAGGACGAUCCUGAUUUCATT against Gm5431, 0.828 (inactive).
To GCUAGAGCUCACCAAAUAATT against Fam83a belongs 0.759 (inactive); to GCAACAGUUGGUCUAAAAUTT against Psma1, -2.11 (active); to GGUGCAUUAUAAGAAUCGCTT against Fhl1, 0.144 (inactive).
To GGCAACACGAUGCAGCAGUTT against Fam50a belongs -0.36 (inactive); to GCGAAAUCUUUGUCACUAATT against Sertad4, -0.201 (inactive); to GCACGGAUUAAUGUGAUGATT against Ilk, 0.406 (inactive).
As for GGCUCAAAGUCCUCAGAGCTT against Atp6v1e1, the z-score was -2.15 (active).
As to GCCAGCAUAAAUAUACUUUTT against Apol10a, the z-score is -0.0597 (inactive).
Consider GGUGCAGAAUGCAAUGGAUTT against Ing3, for which the z-score was 2.51 (active).
For GCGUAAGCAGCAAGAUGGATT against Ash2l, the z-score was 1.21 (inactive).
The result for CCAACAUCUAGAGAGUCUGTT against Olfr1031 reads -1.36 (inactive); that for GGUGUGUUUUGUAUUGAUUTT against Olfr843, 0.482 (inactive); that for CCAUCUAUUACGGAACGGGTT against Olfr324, 1.36 (inactive).
The result for GGAAUGAGUUAGAAUAGCGTT against BC004004 reads -0.923 (inactive); that for GGACCAUCCCUGCUUAAUGTT against Brat1, -2.09 (active).
To GCUUGUUCGGGAAUCUUAUTT against Olfr292 belongs 0.116 (inactive); to GGAUACAGAGUAUUUCAAGTT against Rtkn, -1.01 (inactive); to GGAGGCAGAUGCUGGAAUCTT against Defb3, 4.19 (active).
As for GGAAAUCAACAGCUCACAUTT against B3gnt9, the z-score is -0.327 (inactive).
The result for GGCAGUAGCCAGAAGGCAUTT against Rnf215 reads 0.373 (inactive); that for GGUUUUCCCUCCAGAUGAGTT against Mtch1, -0.336 (inactive); that for “CGGUUCUUUUACCAAGAUCTT against Jak3”, -0.781 (inactive).
The result for CGUGCCAGACCUAUAGCUUTT against Mlxip reads -0.226 (inactive); that for GGUAUCGUAUAUGGAGAUCTT against Kif13a, 2.12 (active).
The result for GGAGAAGUAGAUGUAUAUGTT against Prkar1b reads -1.4 (inactive).
On to GGGUUAGCAACUUCAAAUATT against Zmynd19, for which the z-score is 0.996 (inactive).
On to GGAACUUCAUCCAAACUGATT against Ap4m1, for which the z-score was -0.12 (inactive).
To GGUCAGAAGGUGUGUUAUATT against Rad52 belongs 0.338 (inactive).
To GCAAAGAGGCCUAAUUGAATT against B2m belongs 1.16 (inactive); to GGAUCAAUGUGGUACCUAUTT against Sf3a1, -2.79 (active).
The result for GGCUGAGGCUGUGAAGAAGTT against Igfbp5 reads -0.659 (inactive); that for “CCUAUUAUAGGACAAAGUATT against Efhc2”, -0.54 (inactive).
As to GGAUGUGCCAUUGAAGAUCTT against Atg4c, the z-score was 2.07 (active).
As to “AAGAGCCAUUAAUCGAGAATT against Cklf”, the z-score is -0.0691 (inactive).
CGAUCCCUGUCUGUUGGAUTT against Spint4: the z-score is 0.944 (inactive).
To GCCAAGGUGGAAUUUUUGGTT against Gpx8 belongs 0.139 (inactive); to GGAAUAGGCCUUCUUGCUGTT against Matr3, -0.395 (inactive).
As to GGAACUCACACAGAACCAATT against Bloc1s6, the z-score is 6.84 (active).
CCAGUUGUCUAGACCUGCATT against Ptbp1: the z-score is -0.301 (inactive).
For GGCCUGCUUCAAACAGUUUTT against Slc1a6, the z-score is 0.648 (inactive).
To CCACUUUCAACUUUCCGCATT against Fgd5 belongs -1.94 (inactive); to GGCCAUAGUGAAGAAAGAATT against Plaat3, -0.754 (inactive).
As for GGAACUCCUGGAGCAGAACTT against Tbc1d10b, the z-score is -2.52 (active).
The result for CCCUAUGCAAUAUAUAGACTT against Tmsb15l reads 0.174 (inactive); that for CGGGAAGCAUCACUAUUUCTT against Nabp1, -0.822 (inactive); that for CGCAGAGAAGGUCAUUAAATT against Il1f5, 0.519 (inactive).
In the case of CCUUCCUACAACAAGUGUGTT against Galnt1, the z-score is 2.02 (active).
To GGAUUCAGCAGCUUCAGAATT against Rex1bd belongs 0.221 (inactive); to GGACAAUGCCCUGUAUCAGTT against Clic3, -0.822 (inactive).
On to GGUCAUCAAUGCCACAGCUTT against Lpo, for which the z-score is -2.24 (active).
On to GUUUAUGGCCUCCUGUUGCTT against Gpbar1, for which the z-score was -0.773 (inactive).
The result for GGCGUAGGGCCAUAUCAUUTT against Olfr109 reads -0.117 (inactive); that for GUACCCAAAAUGUUGAUGATT against Olfr979, 0.794 (inactive).
The result for CCACGUGAAGGAGAGAUGATT against Mob2 reads 1.39 (inactive); that for GGAAACUUUAGCAUGAAUGTT against Hmgxb4, -0.335 (inactive); that for GGCAAACGAAACACUAGCATT against Cacna1d, 4.94 (active).
As for CCAGUGAUCAGUUUUAACGTT against Adamts20, the z-score was 0.184 (inactive).
To GCAUUUAUAAUUGCUGAACTT against Cbx1 belongs -0.637 (inactive).
The result for GGAUGACAAAAAUUUCAAGTT against St14 reads -0.283 (inactive).
GGUUUGAGGUAACACUAGATT against Vps39: the z-score was -0.125 (inactive).
With GCAUCCUGAUCACUUAACATT against Cep170, the z-score is -0.732 (inactive).
The result for GGAGAAGUUUAGUGAAGAATT against Rmdn2 reads -2.48 (active); that for GGGAUGCUGUAGAUGGAAUTT against Olfr978, 0.0466 (inactive).
For the sequence GGAGUUCAAAGAUGCAAUUTT against Zfyve27, the z-score is 2.33 (active).
With CCUUCUCAUAGUGAAAGUATT against Zkscan5, the z-score is 1.05 (inactive).
The result for CCAUGACAAUGAAUAUCCUTT against Ms4a19 reads -1.24 (inactive); that for GCCUUUAACAGCUCUUAAUTT against Gm4894, 0.999 (inactive); that for GCACUAUGGGUGUCAUGGUTT against Mon1a, -3.1 (active).
To GGAGAGAAAGAACUGGAAATT against Fam78a belongs 0.357 (inactive); to CCAUGGUCAUCCCGAUGUUTT against Olfr1454, 0.171 (inactive).
GCCAUUCUAACUCUGCCUCTT against Olfr639: the z-score is 0.232 (inactive).
As for GGGUCGUAAUGAGUUCUGGTT against Med1, the z-score is 0.83 (inactive).
For the sequence GGCACCAUAGAUGUUUGAGTT against Cyp4f16, the z-score is -1.34 (inactive).
To GGCAAUGUCAGAGCUAAUCTT against Mettl25 belongs 0.596 (inactive).
For the sequence CGACUAUCAGCAGCUGAAGTT against Igf1r, the z-score was 5.27 (active).
To GCUCACUUGUAGUGCUUUATT against Arf2 belongs 1.88 (inactive); to GCAACAAGUGUUGGACUCATT against Tob2, -2.04 (active); to GGUUUCUGGCUUUCCGUAGTT against Erf, -0.0549 (inactive).
To GGCUAGAGAAAUAGUGUUGTT against Reep1 belongs 0.218 (inactive); to GGAACUGGGAGACCUAUAATT against Angptl2, -2.01 (active).
GGAUACGCUUGUCCCACCATT against Mdm1: the z-score was -0.649 (inactive).
GCAAUCUGUUUAGAGAGAGTT against Slc10a5: the z-score was -1.16 (inactive).
Take GGGAGCAGUCUUCCCUCAUTT against Cox8a: the z-score is -1.44 (inactive).
To GGACACUUCCAAACUGACCTT against Tiparp belongs -1.43 (inactive); to GCAUUCCAACGGAUUUAAUTT against Dag1, 2.21 (active).
In the case of GCUGGAUAUUUCUAAGUAUTT against A26c3, the z-score is 1.9 (inactive).
CCAUAUGUCCUGUUUAAGATT against Grik2: the z-score is 0.304 (inactive).
On to GGCCUGGAUGAAUGAAAAGTT against Gins4, for which the z-score was 0.665 (inactive).
Turning to CCCACUUAUAUAUGUAGUUTT against Wdyhv1, the z-score was 0.282 (inactive).
The result for GGAUCAUUGUUCUCUCAAGTT against Psmg2 reads 0.186 (inactive); that for GCUUUCCGGAAUACGAGCUTT against Snapc3, -0.638 (inactive); that for GGUCAAAGUCUAGGAGUUUTT against Spp1, 2.56 (active).
The result for “GCAGGAAGUACUCCUAUCCTT against Letm2” reads -0.861 (inactive); that for GGUGUACUGAUUUUGAAGATT against Msh3, 0.858 (inactive).
With AAGGAAGUCUGUCCAAGGUTT against Olfr192, the z-score is -0.284 (inactive).
With GGAAUGUUGGAAUCAAUUGTT against Gcm1, the z-score was 2.83 (active).
